# Assay results reported in PubChem BioAssay AID588727 (Southern Research Specialized Biocontainment Screening …, 2011).
# Hit rate of the full screen: of about 350,000 compounds, about 450 (0.13%) were called active. No rule for the calls is given here. These entries were drawn from the full list. Results with a measured potency or affinity are listed apart.
# Assay: inhibitors of VEEV TC-83 cytopathic effect, confirmation, Vero cells (AID 588727)
# Settings: VEEV TC-83 cytopathic effect inhibition, at 20 µM
# [1] = stronger effect = higher value unless noted
smiles,measurement,setting,value
COc1ccc(C(=O)CCC(=O)Nc2cccnc2)cc1,inhibition,[1],1.27% (inactive)
COc1ccc(Nc2c(-c3ccc(C)cc3)nc3cnccn23)cc1,inhibition,[1],2.6% (inactive)
CCOC(=O)C1CCCN(c2nnnn2-c2ccccc2)C1 (stereo not drawn),inhibition,[1],0.53% (inactive)
O=C(CSc1nnc(-c2ccco2)o1)Nc1cccc([N+](=O)[O-])c1,inhibition,[1],1.81% (inactive)
O=C(Oc1ccc2ccccc2c1Cl)N1CCCC1,inhibition,[1],35.1% (inactive)
O=C(Oc1ccc2ccccc2c1Cl)N1CCCCCC1,inhibition,[1],2.11% (inactive)
CN1CCN(C(=O)CCc2nc3ccccc3c(=O)[nH]2)CC1,inhibition,[1],5.24% (inactive)
CN(C)C(CNC(=O)CN1C(=O)NC2(CCCC2)C1=O)c1ccccc1 (stereo not drawn),inhibition,[1],1.45% (inactive)
CCOc1ccc(/C=N/NC(=O)c2ccc(O)cc2)cc1CN1CC2CC(C1)c1cccc(=O)n1C2 (stereo not drawn),inhibition,[1],1.76% (inactive)
CCc1c(C)sc(NC(=O)c2cccs2)c1C(N)=O,inhibition,[1],0.91% (inactive)
CCc1c(C)sc(NC(=O)C2CCCCC2C(=O)O)c1C(N)=O (stereo not drawn),inhibition,[1],inactive
O=C(O)CSc1nnc(Cc2ccccc2)n1-c1ccccc1,inhibition,stronger effect = higher value,4.71% (inactive)
same,inhibition,"measured here: 10K pilot screen inhibition, stronger effect = higher value",0.6%
COc1ccc(Cl)cc1NC(=O)C(C)N(C)Cc1cccc(Cl)c1Cl (stereo not drawn),inhibition,[1],0.94% (inactive)
COc1ccc(C2/C(=C(\O)c3cc(C)ccc3C)C(=O)C(=O)N2CCN(C)C)cc1OC (stereo not drawn),inhibition,[1],0.58% (inactive)
O=C(O)CCC(=O)N1CCCC1,inhibition,[1],0.36% (inactive)
Nc1ccn([C@H]2CS[C@@H](CO)O2)c(=O)n1,inhibition,[1],1.18% (inactive)
CCc1cccc2c(SC(C)C(=O)NCC3CCCO3)nc(-c3ccccc3)nc12 (stereo not drawn),inhibition,[1],0.17% (inactive)
CC(Sc1ncnc2sc(-c3ccccc3)cc12)C(=O)NCC1CCCO1 (stereo not drawn),inhibition,[1],12.6% (inactive)
Cc1cccc(NC(=O)NNC(=O)c2sccc2-n2cccc2)c1,inhibition,[1],2.59% (inactive)
O=C(/C=C/c1ccccc1Cl)c1ccc(O)cc1,inhibition,[1],12.4% (inactive)
O=C(/C=C/c1c(F)cccc1Cl)Nc1ncccn1,inhibition,[1],7.45% (inactive)
CCCCn1c(N)c(N(Cc2ccccc2OC)C(=O)CCSC)c(=O)[nH]c1=O,inhibition,[1],2% (inactive)
Cc1nn(C)cc1/C=N/NC(=S)Nc1ccc(Cl)cc1Cl,inhibition,[1],1.88% (inactive)
Clc1cccc(-c2noc3ncnc(Nc4ccc5c(c4)OCO5)c23)c1,inhibition,[1],1.3% (inactive)
O=C(Nc1ccc(N2CCOCC2)c(Cl)c1)c1cccnc1,inhibition,[1],1.94% (inactive)
O=C(Nc1ccc(N2CCCC2)c(Cl)c1)c1cccnc1,inhibition,[1],9.45% (inactive)
O=C(Nc1ccc(Cl)cc1)c1nc[nH]c1C(=O)NCCN(CCNC(=O)c1[nH]cnc1C(=O)Nc1ccc(Cl)cc1)CCNC(=O)c1[nH]cnc1C(=O)Nc1ccc(Cl)cc1,inhibition,[1],0.19% (inactive)
